Records with an inconclusive call do not appear. Activity calls are given as the source filed them. The call rests on the fitted dose curve; in most records, active means well fitted curve in the direction sought with a large enough effect; inconclusive means small, poorly fitted or top-dose-only effect, or another doubt; inactive means no such curve, though single readings can be large; an effect the other way counts as inactive or inconclusive.
Legend:
[1] = qHTS of pediatric cancer cell lines to identify multiple opportunities for drug repurposing: Primary screen for RD cells (AID 1347104); settings: RD rhabdomyosarcoma viability, CellTiter-Glo luminescence, 48 h; series mostly up to 46 µM; further: nearly all actives have a fitted effect of over 55% in size; further: potency means the concentration at half of the fitted maximal effect
Procedure, shortened: (§1)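 Quantitative HTS format: each compound titrated (MIPE 11 points from 0.78 nM, NPC 8 points from 0.59 nM) onto cells plated 5 hours earlier. After 48 h at 37 degrees C, CellTiter-Glo luminescence was recorded.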

[2] = qHTS of pediatric cancer cell lines to identify multiple opportunities for drug repurposing: Primary screen for MG 63 (6-TG R) cells (AID 1347105); settings: MG 63 (6-TG R) viability, CellTiter-Glo, 48 h; series mostly up to 46 µM; further: nearly all actives have a fitted effect of over 50% in size; further: potency means the concentration at half of the fitted maximal effect
Procedure, shortened: as §1

[3] = qHTS of pediatric cancer cell lines to identify multiple opportunities for drug repurposing: Primary screen for Rh30 cells (AID 1347107); settings: Rh30 rhabdomyosarcoma viability, CellTiter-Glo luminescence, 48 h; series mostly up to 46 µM; further: nearly all actives have a fitted effect of over 75% in size; further: potency means the concentration at half of the fitted maximal effect
Procedure, shortened: (§2)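 Viability after 48 h compound treatment at 37C, 500-1,000 cells/well, read as ATP luminescence with CellTiter-Glo. Primary screens used 11-point (MIPE, 0.78 nM-46 µM) or 8-point (NPC, 0.59 nM-46 µM) final concentrations; follow-up screens used 11-point dilutions.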

[4] = qHTS of pediatric cancer cell lines to identify multiple opportunities for drug repurposing: Primary screen for Rh41 cells (AID 1347108); settings: Rh41 rhabdomyosarcoma viability, CellTiter-Glo luminescence, 48 h; series mostly up to 46 µM; further: nearly all actives have a fitted effect of over 70% in size; further: potency means the concentration at half of the fitted maximal effect
Procedure, shortened: as §1

[5] = qHTS of pediatric cancer cell lines to identify multiple opportunities for drug repurposing: Primary screen for control Hh wild type fibroblast cells (AID 1347106); settings: Hh wild-type fibroblast viability, CellTiter-Glo luminescence, 48 h; series mostly up to 46 µM; further: nearly all actives have a fitted effect of over 55% in size; further: potency means the concentration at half of the fitted maximal effect
Procedure, shortened: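 Cells (500-1,000/well) in growth media were settled 5 h at 37 degrees C, then given compounds for 48 h. Viability was read as CellTiter-Glo luminescence. Primary runs used MIPE at 11 points (0.78 nM-46 µM) and NPC at 8 points (0.59 nM-46 µM); follow-ups used 11 points.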

[6] = qHTS of pediatric cancer cell lines to identify multiple opportunities for drug repurposing: Confirmatory screen for NB1643 cells (AID 1347109); settings: NB1643 neuroblastoma cell viability; series mostly up to 45.9 µM; further: nearly all actives have a fitted effect of over 45% in size; further: potency means the concentration at half of the fitted maximal effect
Procedure, shortened: as §2

[7] = qHTS of pediatric cancer cell lines to identify multiple opportunities for drug repurposing: Confirmatory screen for SK-N-MC cells (AID 1347111); settings: SK-N-MC cell viability; series mostly up to 45.9 µM;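 further: cells exposed to compound for 48 h before the readout; nearly all actives have a fitted effect of over 70% in size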; further: potency means the concentration at half of the fitted maximal effect
Procedure, shortened: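 SK-N-MC cells at 500-1,000 cells/well in growth media were pre-incubated 5 h, then exposed to compounds at 11-point dilutions for 48 h at 37 degrees C, 5% CO2. Viability was read as CellTiter-Glo luminescence.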

[8] = qHTS of pediatric cancer cell lines to identify multiple opportunities for drug repurposing: Confirmatory screen for BT-12 cells (AID 1347112); settings: BT-12 rhabdoid tumor cells, viability; series mostly up to 45.9 µM; further: nearly all actives have a fitted effect of over 55% in size
Procedure, shortened: as §2

[9] = qHTS of pediatric cancer cell lines to identify multiple opportunities for drug repurposing: Confirmatory screen for LAN-5 cells (AID 1347113); settings: LAN-5 neuroblastoma cell viability; series mostly up to 45.9 µM; further: nearly all actives have a fitted effect of over 65% in size; further: potency means the concentration at half of the fitted maximal effect
Procedure, shortened: as §2

[10] = qHTS of pediatric cancer cell lines to identify multiple opportunities for drug repurposing: Confirmatory screen for NB-EBc1 cells (AID 1347115); settings: NB-EBc1 neuroblastoma cells, viability (cytotoxicity); series mostly up to 45.9 µM; further: nearly all actives have a fitted effect of over 45% in size
Procedure, shortened: as §2

[11] = qHTS of pediatric cancer cell lines to identify multiple opportunities for drug repurposing: Confirmatory screen for SJ-GBM2 cells (AID 1347116); settings: SJ-GBM2 glioblastoma cells, viability; series mostly up to 45.9 µM; further: nearly all actives have a fitted effect of over 60% in size; further: potency means the concentration at half of the fitted maximal effect
Procedure, shortened: (§3)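 Viability measured as metabolically active cells via CellTiter-Glo luminescence following 48 hours of compound exposure, 11-point dilutions in confirmatory testing. 500-1,000 cells/well plated 5 hours before dosing; controls were DMSO and 2.3 µM bortezomib.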

[12] = qHTS of pediatric cancer cell lines to identify multiple opportunities for drug repurposing: Confirmatory screen for BT-37 cells (AID 1347117); settings: BT-37 pediatric cancer cells, viability; series mostly up to 45.9 µM; further: nearly all actives have a fitted effect of over 55% in size; further: potency means the concentration at half of the fitted maximal effect
Procedure, shortened: as §2

[13] = qHTS of pediatric cancer cell lines to identify multiple opportunities for drug repurposing: Confirmatory screen for TC32 cells (AID 1347118); settings: TC32 Ewing sarcoma cells viability qHTS; series mostly up to 45.9 µM; further: nearly all actives have a fitted effect of over 65% in size; further: potency means the concentration at half of the fitted maximal effect
Procedure, shortened: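 Luminescent CellTiter-Glo read-out of metabolically active TC32 cells after 48 h compound exposure. Primary: MIPE 11-point, 0.78 nM–46 µM; NPC 8-point, 0.59 nM–46 µM. Confirmatory: 11-point dilutions.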

[14] = qHTS of pediatric cancer cell lines to identify multiple opportunities for drug repurposing: Confirmatory screen for MG 63 (6-TG R) cells (AID 1347119); settings: MG-63 (6-TG resistant) osteosarcoma viability; series mostly up to 45.9 µM; further: nearly all actives have a fitted effect of over 55% in size
Procedure, shortened: as §2

[15] = qHTS of pediatric cancer cell lines to identify multiple opportunities for drug repurposing: Confirmatory screen for control Hh wild type fibroblast cells (AID 1347121); settings: viability qHTS; series mostly up to 45.9 µM; further: nearly all actives have a fitted effect of over 70% in size
Procedure, shortened: as §2

[16] = qHTS of pediatric cancer cell lines to identify multiple opportunities for drug repurposing: Confirmatory screen for RD cells (AID 1347124); settings: RD rhabdomyosarcoma cell viability; series mostly up to 45.9 µM;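 further: cells exposed to compound for 48 h before viability readout; nearly all actives have a fitted effect of over 65% in size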; further: potency means the concentration at half of the fitted maximal effect
Procedure, shortened: as §2

[17] = qHTS of pediatric cancer cell lines to identify multiple opportunities for drug repurposing: Confirmatory screen for DAOY cells (AID 1347114); settings: DAOY medulloblastoma cells viability, cytotoxicity qHTS; series mostly up to 45.9 µM; further: nearly all actives have a fitted effect of over 65% in size; further: potency means the concentration at half of the fitted maximal effect
Procedure, shortened: as §3

[18] = qHTS of pediatric cancer cell lines to identify multiple opportunities for drug repurposing: Confirmatory screen for Rh41 cells (AID 1347123); settings: Rh41 rhabdomyosarcoma cells, viability/cytotoxicity qHTS; series mostly up to 45.9 µM; further: nearly all actives have a fitted effect of over 60% in size; further: potency means the concentration at half of the fitted maximal effect
Procedure, shortened: as §2

Measured: Potency

CN(C)Cc1ccc(-c2nc3cccc4c3n2CCNC4=O)cc1
active: [1] 16.6 µM
inactive: [2] | [3] | [4]

COc1ccc(Cc2ccc(NC(N)=O)cc2)cc1-c1cccc(Cl)c1
inactive: [1] | [2] | [5] | [3]

CC(C)(C)COc1ccc(-n2cc(C(=O)O)cn2)cc1C#N
inactive: [1] | [2] | [5] | [3] | [4]

CC(C)OC(=O)C(C)(C)Oc1ccc(C(=O)c2ccc(Cl)cc2)cc1
inactive: [1] | [2] | [5] | [3] | [4]

CC(=NNC(=S)N1CCC1)c1ccccn1
active: [1] 0.003 µM | [2] 0.0235 µM | [5] 0.166 µM
inactive: [6] | [7] | [8] | [9] | [10] | [11] | [12] | [13] | [14] | [15] | [16]

CC(C)C(=O)Oc1ccc(CO)cc1[C@H](CCN(C(C)C)C(C)C)c1ccccc1
inactive: [1] | [2] | [5] | [3]

NC(=O)c1cccc(-c2cc(Nc3ccc(OC(F)(F)F)cc3)ncn2)c1
inactive: [1] | [2] | [5] | [4]

O=C(O)[C@H]1O[C@H](Oc2cc3oc(-c4ccccc4)cc(=O)c3c(O)c2O)[C@H](O)[C@@H](O)[C@H]1O
inactive: [1] | [2] | [5]

CC(C)C[C@H](CC(=O)O)C(=O)N[C@@H](Cc1c[nH]c2ccccc12)C(=O)N[C@@H](C)c1ccccc1
inactive: [1] | [2] | [3] | [4]

CC1(C)CCC[C@@]2(C)[C@@H]1CC[C@@]1(C)OC(=O)C[C@H]21
inactive: [1] | [2] | [5] | [3] | [4] | [6] | [8] | [9] | [17] | [10] | [12] | [14] | [15]
active: [7] 26.1 µM

C[C@]12CCC3c4ccc(O)cc4CCC3C1CCC2=O (stereo not given in full)
inactive: [1] | [2] | [5] | [3]

Oc1ccc(C2=Cc3ccc(O)cc3OC2)cc1
inactive: [2] | [5]
active: [1] 5.26 µM | [3] 11.8 µM | [4] 5.9 µM

CO[C@H]1C=CO[C@@]2(C)Oc3c(C)c(O)c4c(O)c(c5c(c4c3C2=O)NC2(CCN(CC(C)C)CC2)N=5)=NC(=O)C(C)=CC=C[C@H](C)[C@H](O)[C@@H](C)[C@@H](O)[C@@H](C)[C@H](OC(C)=O)[C@H]1C
inactive: [1] | [2] | [3] | [4]

OC[C@H]1O[C@@H](Oc2cc(O)cc(C=Cc3ccc(O)cc3)c2)[C@H](O)[C@@H](O)[C@H]1O
inactive: [1] | [2] | [5] | [3] | [4]

NC(=O)c1cccc2[nH]c(-c3ccc([C@H]4CCCN4)cc3F)nc12
inactive: [1] | [5] | [3] | [4]

COC[C@@H](c1ccc(C(F)(F)F)cc1)N1CCN(C2(C)CCN(C(=O)c3c(C)ncnc3C)CC2)C[C@H]1C
inactive: [1] | [3] | [4]

CC1(C)CCC2=C(O1)c1ccccc1C(=O)C2=O
active: [1] 33.2 µM | [3] 23.5 µM | [4] 18.7 µM | [6] 23.3 µM | [9] 9.27 µM | [11] 1.31 µM | [12] 23.3 µM | [13] 23.3 µM | [18] 8.27 µM | [16] 0.465 µM

O=c1c(O)c(-c2ccc(O)cc2)oc2cc(O)cc(O)c12
inactive: [2]

Cc1cc(OCCCc2c(C(=O)O)n(Cc3cccnc3)c3c(-c4c(COc5ccc(N6CCN([S+](C)(=O)[O-])CC6)cc5)nn(C)c4C)cccc23)cc(C)c1Cl
active: [1] 29.6 µM | [2] 29.6 µM | [6] 16.5 µM | [7] 20.8 µM | [12] 18.5 µM | [18] 1.04 µM
inactive: [5] | [10]

Clc1ccc(Cn2c(CN3CCCC3)nc3ccccc32)cc1
inactive: [1] | [2] | [5] | [3]

Cc1ccc(Nc2cc(-c3cccc(N4C(=O)c5ccccc5C4=O)c3)ncn2)cc1NS(C)(=O)=O
inactive: [2] | [5]

O=C(NCc1ccccc1)c1csc(Nc2ccncn2)n1
active: [2] 23.5 µM | [4] 9.35 µM

CCN(CC)CCOc1ccc(C(=C(Cl)c2ccccc2)c2ccccc2)cc1
inactive: [2] | [3] | [4]

O=C1NC(=O)C(=Cc2ccc3c(c2)OC(F)(F)O3)S1
active: [17] 26.1 µM
inactive: [5] | [4] | [6] | [8] | [9] | [10] | [11] | [12] | [15] | [18] | [16]

NC(=O)c1ccc2nc(-c3ccc(Oc4ccc(Cl)cc4)cc3)[nH]c2c1
inactive: [2] | [5] | [3] | [4]

CC(=O)OC1C(C)OC(Oc2c(-c3ccc(O)cc3)oc3cc(O)cc(O)c3c2=O)C(O)C1OC(C)=O (stereo not given)
inactive: [2] | [5]

O=c1cc(-c2cccc3c2Sc2ccccc2S3)oc(N2CCOCC2)c1
inactive: [5] | [3]

Cn1cc(C=C2C(=O)Nc3cccnc32)c2ccccc21
inactive: [2] | [5] | [3] | [4]

O=C1c2c(O)cc(O)cc2O[C@H](c2cc(O)c(O)c(O)c2)[C@H]1O
inactive: [5] | [3]

O=C(Nc1cc(Cl)cc2c1[nH]c1cnccc12)c1cccnc1
inactive: [4]

CO[C@H]1C[C@@H]2CC[C@@H](C)[C@@](O)(O2)C(=O)C(=O)N2CCCC[C@@H]2C(=O)O[C@H]([C@H](C)C[C@@H]2CC[C@H](OP(C)(C)=O)[C@H](OC)C2)CC(=O)[C@H](C)C=C(C)[C@@H](O)[C@@H](OC)C(=O)[C@H](C)C[C@H](C)C=CC=CC=C1C
active: [7] 11.7 µM | [13] 10.4 µM | [18] 4.65 µM
inactive: [2] | [5] | [3] | [6] | [15]

COc1cc2c(cc1OC)CN(CCc1ccc(NC(=O)c3cc(OC)c(OC)cc3NC(=O)c3cnc4ccccc4c3)cc1)CC2
inactive: [2] | [5] | [3]

O=C(Nc1ccccc1Br)N[C@@H]1CCN(c2ccc(C(F)(F)F)cn2)C1
inactive: [5]

CC1CCC(C(=O)N(c2cc(C#CC(C)(C)C)sc2C(=O)O)C2CCC(O)CC2)CC1 (stereo not given)
inactive: [2] | [5]

c1ccc2c(-c3cnn4cc(-c5ccc(N6CCNCC6)cc5)cnc34)ccnc2c1
active: [5] 4.69 µM | [3] 18.7 µM

O=C1NC(=O)C(=Cc2ccc(-c3ccc(F)cc3)o2)S1
inactive: [4]

NC(=O)[C@@H](CCC(F)(F)F)N(Cc1ccc(-c2ncon2)cc1F)S(=O)(=O)c1ccc(Cl)cc1
inactive: [5]

CCNc1cc(NC2CCC(O)CC2)nc(Nc2ccc3c(ccn3Cc3ccccc3)c2)n1 (stereo not given)
inactive: [2] | [3]

Clc1cc(Cl)cc(CNc2ncncc2-c2ccc3c(c2)OCO3)c1
inactive: [5] | [3]

Reference: PubChem BioAssay (NCATS)
